Measurements taken from PubChem BioAssay (NCATS).
Values joined by “and” are separate entries in the source; they are usually repeats but may differ in a detail not shown here. Identical values can stand only once. Inconclusive results are not listed. Active and inactive are the calls of the source. The call rests on the fitted dose curve; in most records, active means well fitted curve in the direction sought with a large enough effect; inconclusive means small, poorly fitted or top-dose-only effect, or another doubt; inactive means no such curve, though single readings can be large; an effect the other way counts as inactive or inconclusive.

How the values were obtained:
[1] = OV-KATE Cancer Cell Toxicity qHTS against the NCATS CANVASS Library (AID 1347345); further: potency means the concentration at half of the fitted maximal effect
How it was run: (§1)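 ATP content after 72 h treatment, detected by CellTiter-Glo luminescence (15min room-temperature development), reflects cell viability. Wells contained 1000 cells and received compounds at 11 concentrations.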

[2] = OV-SAHO Cancer Cell Toxicity qHTS against the NCATS CANVASS Library (AID 1347348); further: nearly all actives have a fitted effect of over 55% in size; further: potency means the concentration at half of the fitted maximal effect
How it was run: as §1

[3] = SW1088 Cancer Cell Toxicity qHTS against the NCATS CANVASS Library (AID 1347350); further: nearly all actives have a fitted effect of over 75% in size; further: potency means the concentration at half of the fitted maximal effect
How it was run: as §1

[4] = A2780 Cisplatin Sensitive Ovarian Cancer Cell Toxicity qHTS against the NCATS CANVASS Library (AID 1347353); further: nearly all actives have a fitted effect of over 60% in size; further: potency means the concentration at half of the fitted maximal effect
How it was run: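 Cells are plated at 750 per well and rest for 4 hours. Compounds are added across eleven concentrations, and incubated 72 hours before ATP is quantified by luminescence.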

[5] = HPAF-II 12hr Apoptosis Induction qHTS against the NCATS CANVASS Library (AID 1347358)
How it was run: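 Cells plated at 500 per well are dosed with compound and incubated 12 hours at 37 degrees C. Caspase-Glo 3/7 reagent is added and, after 15 min at room temperature, luminescence proportional to caspase activity is measured.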

[6] = SDT Cancer Cell Toxicity qHTS against the NCATS CANVASS Library (AID 1347365); further: nearly all actives have a fitted effect of over 60% in size; further: potency means the concentration at half of the fitted maximal effect
How it was run: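 Cytotoxicity is measured from cellular ATP: compounds in an 11-point concentration series are pinned onto SDT cells, incubated 72 hr at 37C, then CellTiterGlo is added and luminescence read.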

[7] = qHTS for activators of Nrf2/ARE signaling pathway screened against the NCATS CANVASS Library (AID 1347391); further: nearly all actives have a fitted effect of over 60% in size; further: potency means the concentration at half of the fitted maximal effect
How it was run: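 Beta-lactamase reporter signal, read as 460 and 530 nm emission under 405 nm excitation after 2 h CCF4 loading, reflected ARE activation in HepG2 cells treated 16 h with an 11-point series.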

[8] = Redox Reaction Profiling qHTS: Assay Interference Panel against the NCATS CANVASS Library (AID 1347401)
How it was run: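 Fluorescence read-out (525 nm excitation, 598 nm emission) at time zero and after 15 min in the dark tracked resorufin formation. Mix: 5 uM resazurin, 200 uM DTT, HEPES pH 7.3 buffer with NaCl.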

[9] = HEK293 18hr Apoptosis Induction qHTS against the NCATS CANVASS Library (AID 1347357)
How it was run: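 Luminescent caspase-3/7 signal is measured in HEK293 cells exposed for 18 hours to an 11-point concentration series; doxorubicin serves as the plate control.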

[10] = biological target: Luciferin 4-monooxygenase (Photinus pyralis) (UniProt P08659); assay: Firefly luciferase counterscreen qHTS: Assay Interference Panel against the NCATS CANVASS Library (AID 1347363); further: series mostly up to about 57 µM
How it was run: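 Purified P. pyralis luciferase (0.04 ug/mL, 4x reagent) added to Tris-acetate buffer with 0.013 mM D-luciferin, 0.013 mM ATP and 13.3 mM Mg-acetate; compounds preincubated 15 min, then luminescence read after 5 min, RT.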

[11] = KB-8-5-11 Cancer Cell Toxicity qHTS against the NCATS CANVASS Library (AID 1347364); further: nearly all actives have a fitted effect of over 75% in size; further: potency means the concentration at half of the fitted maximal effect
How it was run: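 Terse: KB-8-5-11, 500 cells/well, 72 hr, 37C/5% CO2, 11-pt titration, CellTiter-Glo readout; confirmatory runs ± 1uM tariquidar in medium.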

[12] = qHTS for Hypoxia signaling pathway (HIF-1) antagonists against the NCATS CANVASS Library (AID 1347374); further: nearly all actives have a fitted effect of over 60% in size; further: potency means the concentration at half of the fitted maximal effect
How it was run: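 Antagonism scored as loss of CoCl2-driven (60 uM stock added) HRE beta-lactamase signal, read by CCF4 FRET at 460/530 nm. Compounds were tested in an 11-point series on ME-180 reporter cells for 17 hrs at 37C, with parallel CellTiter-Glo cytotoxicity.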

[13] = qHTS for Antimalaria activity screened against the NCATS CANVASS Library (AID 1347380); further: nearly all actives have a fitted effect of over 40% in size; further: potency means the concentration at half of the fitted maximal effect
How it was run: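 Compounds are titrated over 11 concentrations onto Dd2 parasite cultures (0.3% parasitemia, 2.5% hematocrit). Growth over 72 h at 37C in low oxygen is measured as SYBR Green DNA fluorescence after lysis.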

[14] = qHTS for inhibitors of Wild type Zika virus screened against the NCATS CANVASS Library (AID 1347396);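 further: ATP luminescence of surviving cells so rescue from viral cell killing; series mostly up to about 46 µM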
How it was run: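 Protection against wild-type Zika cytopathic effect is measured in African green monkey Vero 766 cells exposed to an 11-point compound series. Surviving cells are quantified by CellTiter Glo luminescence after 72 h.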

[15] = Viability qHTS for inhibitors of the SERCaMP assay screened against the NCATS CANVASS Library (AID 1347400); further: nearly all actives have a fitted effect of over 70% in size; further: potency means the concentration at half of the fitted maximal effect
How it was run: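 Seed SH-SY5Y-GLuc SERCaMP MJH297 cells at 1000 per well, incubate 4 h, add compounds across an 11-point range, incubate 48 h at 37C, then add CellTiter-Glo and read luminescence.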

[16] = U-118MG Cancer Cell Toxicity qHTS against the NCATS CANVASS Library (AID 1347351); further: potency means the concentration at half of the fitted maximal effect
How it was run: as §1

[17] = UWB1.289-WTBRCA1 Cancer Cell Toxicity qHTS against the NCATS CANVASS Library (AID 1347354)
How it was run: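 First, 1000 cells go into each well and rest for 4 hours. Next, an 11-point dilution range is pinned in. Plates then incubate 72 hours before CellTiter-Glo addition and luminescence reading.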

[18] = HEK293 12hr Apoptosis Induction qHTS against the NCATS CANVASS Library (AID 1347361)
How it was run: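 Apoptosis in HEK293 was scored as caspase-3/7 luminescence following 12 h treatment with a compound concentration series in qHTS format.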

[19] = MCF7 Cancer Cell Toxicity qHTS against the NCATS CANVASS Library (AID 1347369)
How it was run: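 Cytotoxicity is measured by ATP content: MCF7 cells at 500 per well receive an 11-point compound series and, after 72 hr at 37C, are lysed with CellTiterGlo for luminescence.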

Measured: Potency

Chain of Luciferin 4-monooxygenase (Photinus pyralis) (P08659 whole entry, looked up): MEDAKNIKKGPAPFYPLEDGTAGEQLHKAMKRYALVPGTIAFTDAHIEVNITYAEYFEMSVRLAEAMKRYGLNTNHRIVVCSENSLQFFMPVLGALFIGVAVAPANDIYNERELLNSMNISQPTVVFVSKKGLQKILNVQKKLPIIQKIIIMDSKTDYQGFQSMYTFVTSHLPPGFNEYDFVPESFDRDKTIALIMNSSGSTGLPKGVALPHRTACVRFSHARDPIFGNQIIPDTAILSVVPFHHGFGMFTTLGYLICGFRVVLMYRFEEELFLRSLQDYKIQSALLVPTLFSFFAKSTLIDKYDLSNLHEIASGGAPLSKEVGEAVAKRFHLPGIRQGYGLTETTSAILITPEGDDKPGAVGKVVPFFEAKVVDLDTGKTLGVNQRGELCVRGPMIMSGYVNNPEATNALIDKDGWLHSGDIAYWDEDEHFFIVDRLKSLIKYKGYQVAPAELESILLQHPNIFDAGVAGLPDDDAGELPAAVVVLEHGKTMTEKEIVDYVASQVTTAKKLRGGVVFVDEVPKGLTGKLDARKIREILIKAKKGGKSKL

C=C1C[C@H]2O[C@@H]3[C@@H]4[C@H](CC[C@@](C)(O)[C@@H]42)[C@H](C)COC3(C)[C@@H](OC(=O)CCCCCCC)CC1=O (some centres not stated)
active: [1] 21.1 µM | [2] 18.8 µM | [3] 8.41 µM | [4] 13.2 µM | [6] 23.5 µM
inactive: [5] | [7] | [8]

COc1cc(C2C3=C(Cc4cc5c(cc42)OCO5)C(=O)OC3)cc(OC)c1OC (configuration not stated)
active: [4] 0.0833 µM | [11] 0.105 µM | [6] 0.118 µM | [13] 9.41 µM | [15] 0.0604 µM
inactive: [1] | [3] | [9] | [5] | [10] | [12] | [14]

CC[C@@H](c1cc(OC)c(OC)cc1OC)[C@H](C)[C@@H](/C(C)=C/c1cc(OC)c(OC)cc1OC)c1cc(OC)c(OC)cc1OC
inactive: [1] | [16] | [17] | [10] | [11] | [6] | [14] | [15] | [8]
active: [3] 11.9 µM | [4] 14.8 µM and 20.9 µM | [13] 747 nM and 1.88 µM

CO[C@@H]1[C@H](O)[C@@H](C)O[C@@H](OC[C@@H]2C(C)OC(=O)/C=C/[C@H](C)C(O[C@@H]3O[C@H](C)CC4(OC(=O)O[C@@H]4C)C3O)[C@@H](C)CC(C)C(=O)/C=C/[C@H]3OC23)[C@@H]1OC (some centres not stated)
inactive: [3] | [10] | [11] | [14] | [8]
active: [16] 16.8 µM | [4] 11.8 µM | [6] 16.6 µM | [12] 18.8 µM | [13] 14.9 µM | [7] 3.71 µM | [15] 42.8 µM

C/C(=C\[C@H](C)C(=O)C[C@H](O)CC1CC(=O)NC(=O)C1)[C@@H]1OC(=O)CCCC/C=C/[C@@H](O)C[C@@H]1C
inactive: [3] | [5] | [18] | [10] | [11] | [19] | [14] | [8]
active: [4] 2.35 µM | [6] 2.35 µM | [12] 4.2 µM | [7] 7.41 µM

CC[C@H]1[C@@H](C)[C@@H](c2cc(OC)c(OC)cc2OC)[C@H](C)[C@@H](c2cc(OC)c(OC)cc2OC)[C@@]12C=C(OC)C(=O)C=C2OC
active: [3] 11.9 µM | [4] 9.35 µM | [11] 29.6 µM
inactive: [9] | [10] | [8]

C=C1C(=O)O[C@H]2[C@H]1CCC(C)=C1CC[C@@](C)(O)[C@@H]12
active: [1] 11.8 µM | [2] 18.8 µM | [3] 14.9 µM | [4] 4.18 µM | [11] 23.5 µM | [6] 26.4 µM | [7] 0.186 µM | [15] 42.8 µM
inactive: [18] | [14] | [8]

CC(C)[C@@H]1CC(=O)c2coc3c2[C@H]1C[C@@H](C)C3=O
inactive: [1] | [17] | [9] | [18] | [10] | [19] | [14] | [8]

C/C(=C\[C@@H](C)CC/C=C/CC/C=C/C(=O)O)[C@H](O)[C@H](C)C(=O)CCCC1CC(=O)NC(=O)C1
not listed: [6] | [8] | [18]
inactive: all other assays above

C[C@H](c1cnc(N)[nH]1)c1ccc(O)c2[nH]cc(-c3cnc(-c4c[nH]c5ccccc45)c(=O)[nH]3)c12
not listed: [5] | [6] | [8] | [9] | [12] | [13] | [18]
inactive: all other assays above

CC[C@@H]1[C@H](C)[C@H](c2cc(OC)c(OC)cc2OC)[C@@H](C)[C@H](c2cc(OC)c(OC)cc2OC)[C@]12C=C(OC)C(=O)C=C2OC
active: [3] 21.1 µM | [13] 2.98 µM
inactive: [17] | [9] | [18] | [10] | [19] | [7] | [8]

C/C=C/c1cc2c(c(=O)o1)C(=O)[C@@H](O)[C@H](C)O2
inactive: [16] | [5] | [10] | [19] | [13] | [14] | [8]
active: [2] 16.7 µM | [4] 2.35 µM | [6] 10.5 µM | [12] 14.9 µM | [7] 4.67 µM | [15] 34 µM

C=C1C[C@H]2O[C@@H]3[C@@H]4[C@H](CC[C@@](C)(O)[C@@H]42)[C@H](C)COC3(C)[C@@H](OC(=O)CCCCCCC)C[C@H]1O (some centres not stated)
inactive: [16] | [17] | [9] | [14] | [15] | [8]
active: [13] 0.0059 µM | [7] 20.9 µM

C=C[C@@](C)(O)CC[C@@H]1[C@@]2(C)CCCC(C)(C)[C@@H]2CC[C@@]1(C)O
not listed: [3] | [6] | [10] | [11] | [13] | [16]
inactive: all other assays above
